From PubChem
DT40 TDP1 no CPT: qHTS for Inhibitors of human tyrosyl-DNA phosphodiesterase 1 (TDP1): qHTS in cells in absence of CPT | DT40 Tdp1-/- hTDP1 cells, no CPT, ATP luminescence, 48 h | 15% of 420,000 active | Potency, µM (highest dose often 46.2 µM), inactives show at the top dose activity change, negative = growth inhibition, actives largely listed as inhibitors; further: nearly all actives have a fitted effect of over 55% in size
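Chicken DT40 Tdp1-/- cells stably complemented with human TDP1 were seeded at 400 cells/well with DMSO in place of 20 nM camptothecin. After compound pinning, cells grew at least 48 hr at 37 °C; viability read by CellTiter-Glo luminescence.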
RORg inh: blocks mouse ROR gamma transcriptional activity; P51450; Drosophila S2 Gal4-RORgamma UAS-luciferase reporter, 20 h; Potency, µM (titrated, usually from 53.6 µM), without a hit: at the highest dose activity change, negative = inhibition, hits mostly inhibitors; 5.4% of 310,000 active; AID 2551; further: nearly all actives have a fitted effect of over 60% in size
Target sequence (P51450 whole entry, looked up, the tested form may be a part): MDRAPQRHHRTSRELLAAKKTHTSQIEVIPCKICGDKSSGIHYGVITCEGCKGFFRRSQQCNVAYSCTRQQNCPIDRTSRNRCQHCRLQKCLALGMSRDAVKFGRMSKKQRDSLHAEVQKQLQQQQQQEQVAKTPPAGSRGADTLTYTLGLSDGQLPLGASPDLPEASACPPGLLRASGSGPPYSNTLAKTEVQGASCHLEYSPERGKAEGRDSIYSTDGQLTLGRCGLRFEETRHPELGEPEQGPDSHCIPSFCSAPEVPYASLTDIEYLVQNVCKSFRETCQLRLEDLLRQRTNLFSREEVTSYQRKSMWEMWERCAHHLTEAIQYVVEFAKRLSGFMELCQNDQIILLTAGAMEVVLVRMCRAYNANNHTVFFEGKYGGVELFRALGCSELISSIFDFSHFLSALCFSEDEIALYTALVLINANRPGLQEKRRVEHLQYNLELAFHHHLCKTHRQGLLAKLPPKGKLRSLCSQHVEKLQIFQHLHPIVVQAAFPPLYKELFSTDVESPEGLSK
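Using a luciferase readout, inhibitors were identified by reduced reporter activity in Drosophila cells coexpressing a copper-inducible Gal4–ROR gamma fusion and UAS-driven Photinus luciferase, incubated 20 hr after 700 uM copper sulfate.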
TDP1 block: inhibitors of human tyrosyl-DNA phosphodiesterase TDP1; AID 485290; Q9NUW8; 0.28% of 350,000 active; Potency, µM (highest dose often 130 µM), inactives show at the top dose activity change, negative = inhibition, most hits filed as inhibitors; recombinant TDP1, AlphaScreen DNA substrate cleavage; further: nearly all actives have a fitted effect of over 40% in size
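Compounds were preincubated with Tdp1 (1 nM final) for 15 min at room temperature before substrate (15 nM final) started a 5 min reaction; beads (10 ug/ml final) were then added for 10 min before AlphaScreen detection.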
VP16 counter: counter-screen for ROR gamma inhibitors: Gal4-VP16 reporter. Drosophila S2 Gal4-VP16 UAS-luciferase, luminescence, 20 h. Potency, µM (titrated, usually from 53.6 µM), for the others: top-dose activity, negative = inhibition, usual class: inhibitors. 3.5% of 310,000 active;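 further: Gal4-VP16 expression switched on by copper sulfate through the metallothionein promoter; nearly all actives have a fitted effect of over 50% in size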
DT40 TDP1 CPT: growth inhibition of DT40 Tdp1-/-;hTDP1 cells with camptothecin (screen for TDP1 inhibitors) | Potency, µM (doses to about 46.2 µM), for inactives: at the top dose activity change, negative = growth inhibition, hits mostly inhibitors | AID 686979 | 12% of 420,000 active | chicken DT40 Tdp1-/-;hTDP1 cells + 20 nM CPT, ATP luminescence, 48 h; further: nearly all actives have a fitted effect of over 55% in size
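Chicken DT40 Tdp1-/- cells complemented with human TDP1, 400 cells/well, exposed to compounds plus 20 nM camptothecin for at least 48 h at 37 C; viability read as ATP content by CellTiter-Glo luminescence.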
* hit, by the source's call; ? = inconclusive; . = no result shown; ! = not confirmed by another sample; [ ] = dose if it differs, or a comment. Rows were chosen to be rich in hits. Some 19% of all compounds tested hit in one or more screens of this group. The call rests on the fitted dose curve; in most records, active means well fitted curve in the direction sought with a large enough effect; inconclusive means small, poorly fitted or top-dose-only effect, or another doubt; inactive means no such curve, though single readings can be large; an effect the other way counts as inactive or inconclusive. On the % scale 0 is the no-effect control and ±100 the full control effect; potency means the concentration at half of the fitted maximal effect.

SMILES	DT40 TDP1 no CPT	RORg inh	TDP1 block	VP16 counter	DT40 TDP1 CPT
CN1C(=O)/C(=C\c2ccc(Br)s2)C(=O)NC1=S	16.4µM*	?	1.7%	?	?
CC(=O)OC1(c2ccccc2)CCN(C)CC1(C)C (centres undefined)	1.6%	-14.4%	6.0%	-12.9%	1.2%
CCN(CC)C(=O)c1ccc(NC(=O)c2cc(S(=O)(=O)N3CCCCCC3)ccc2OC)cc1	?	.	.	.	-29.9%
O=C1NC(=O)N(C2CCCCC2)C(=O)C1C1c2ccccc2C(=O)N1Cc1ccccc1 (centres undefined)	-32.6%	-12.1%	3.8%	-9.6%	-11.3%
CCOC(=O)c1c(-n2c(C)cc(C=C3C(=O)NC(=O)NC3=O)c2C)sc2c1CCCC2	18.4µM*	26.4%	-2.0%	-23.7%	?
CNC(=O)Oc1ccc(-c2cn3cc(Cl)ccc3n2)cc1	?	6.31µM*	-2.6%	?	20.6µM*
O=C(Nc1ccc2oc(-c3cccnc3)nc2c1)c1ccc(-c2cccc(Cl)c2)o1	7.31µM*	.	.	.	-78.0%
CC/C(=N\N1CCCCCC1)c1c(O)n(-c2ccccc2C)c(=O)[nH]c1=O	14.6µM*	?	8.0%	?	20.6µM*
ClC1=C(Cl)C(Cl)=C(Cl)C1=C/C=C/c1ccccc1	3.26µM*	-12.4%	8.2%	-11.8%	5.17µM*
CC(C)c1ccc(NC(=O)c2ccc(F)c(S(=O)(=O)N3CCc4ccccc4C3)c2)cc1	5.17µM*	.	7.0%	.	4.61µM*
CC(C)c1ccc2c(c1)C(N1CCNCC1)Cc1ccc(F)cc1S2 (centres undefined)	25.9µM*	.	.	.	?
OCC(O)Cc1ccc2c(c1)OCO2 (centres undefined)	-18.3%	2.3%	7.9%[56.1 µM]	4.7%	-1.8%
CCc1ccc(NC(=O)CN2C(=O)C3(SCC(=O)N3c3ccc(F)c(F)c3)c3ccccc32)cc1 (centres undefined)	?	.	2.1%	.	18.4µM*
CCOC(=O)C1(CCc2ccccc2)CCN(Cc2ccc3c(c2)OCCO3)CC1	25.9µM*	5.0%	0.0%	-2.9%	?
Cc1ccc(-c2nn(Cc3ccccc3)cc2C=O)cc1	?	26.2%[10 µM]	-3.4%	?	-7.7%
CN1CCC(c2c[nH]c3ccccc23)C1 (centres undefined)	?	-38.4%	.	-3.5%	-11.5%
COC(=O)[C@@]1(Cc2ccccc2)[C@H]2C(=O)N(Cc3ccccc3)C(=O)[C@H]2[C@H]2CN=C(SCc3ccc(C#N)cc3)N21	?	.	1.3%[56.1 µM]	.	?
COc1ccc(C(=O)CC(c2ccc(OC)c(OC)c2)c2c(O)c3ccccc3oc2=O)cc1OC (centres undefined)	-19.0%	.	.	.	12.4%
CN(C)c1ccc(C=C2C(=O)NC(=S)NC2=O)cc1[N+](=O)[O-]	?	2.1%	-14.7%	-5.4%	-29.6%
C[C@H]1C[C@@H](C)C(=O)[C@@H]([C@H](O)CC2CC(=O)NC(=O)C2)C1	0.184µM*	0.251µM*!	3.8%	2.82µM*!	0.184µM*
C[n+]1c(-c2ccccc2)c2cc(N)ccc2c2ccc(N)cc21	0.164µM*	?	.	12.6µM*	0.517µM*
C=CCOC(=O)COc1cc(C)cc2oc(=O)c3c(c12)CCC3	-6.9%	-16.7%	0.0%	-11.3%	-6.4%
CC(NC1CCCCC1)C(O)C12CC3CC(CC(C3)C1)C2 (centres undefined)	16.4µM*	-1.5%	4.7%	-4.8%	18.4µM*
CCCC1=Nc2cc(C(=O)NC3CCC(C)CC3)ccc2Sc2ccccc21 (centres undefined)	4.11µM*	.	0.0%[12.3 µM]	.	6.51µM*
CN(C)c1ccc(N=O)cc1	5.01µM*	2.24µM*	11.6%	5.62µM*	0.562µM*
SMILES	DT40 TDP1 no CPT	RORg inh	TDP1 block	VP16 counter	DT40 TDP1 CPT
CC(O)CNc1ccc([N+](=O)[O-])c2cccnc12 (centres undefined)	?	-9.6%	4.3%	2.4%	-24.4%
COC(=O)C1=C(c2ccc(S(C)(=O)=O)cc2)C[C@@H]2CC[C@H]1N2C(=O)NCc1cccc2ccccc12	.	.	.	.	29.1µM*
CCCCCn1c(=O)c(C(=O)Nc2cccc(C)n2)c(O)c2ccccc21	?	25.2%[1.91 µM]	.	4.0%	28.9%
Cc1cccc(-n2c(/C=C/c3ccccc3O)nc3ccccc3c2=O)c1	?	.	4.8%[2.28 µM]	.	?
CCCCc1ccc(NC(=O)c2ccc3c(c2)CCN3S(=O)(=O)CC)cc1	3.66µM*	.	8.6%	.	7.31µM*
O=C1c2ccccc2S(=O)(=O)c2cc(C(=O)N3CCN(c4c(Cl)cncc4Cl)CC3)ccc21	14.6µM*	.	.	.	?
COC(=O)C1=C(c2cc3ccccc3s2)C[C@@H]2CC[C@H]1N2C(=O)NC1CC1	14.6µM*	.	.	.	?
COc1cccc(NC(=O)CN2CC(c3ccccc3)CC2=O)c1 (centres undefined)	-21.0%	7.4%	3.9%	1.5%	10.1%
CC(C)Oc1ccc(Cc2c(O)[nH]c(=O)[nH]c2=O)cc1	-6.2%	19.3%	1.0%	-1.3%	-5.1%
O=[N+]([O-])NC1=NCCN1Cc1ccc(Cl)nc1	2.59µM*	-8.5%	18.7%	1.5%	.
O=C1N(c2ccc(Cl)cc2)C(c2cccnc2)N2CCCN12 (centres undefined)	?	4.1%	-6.9%	23.9%	-21.2%
O=C(CN1CCCCC1c1cccnc1)c1ccccc1 (centres undefined)	-10.2%[9.04 µM]	6.1%	16.8%	21.2%	3.0%[9.04 µM]
Cc1ccc(-c2nn(Cc3ccccc3)cc2C=O)cc1C	16.4µM*	-12.2%[10 µM]	-8.0%	-8.9%	?
Oc1cccc(Nc2ncnc3sc4c(c23)CCCC4)c1	14.6µM*	.	5.4%	.	16.4µM*
CCOc1ccc(C(C)=O)cc1Cc1c(O)[nH]c(=S)[nH]c1=O	1.7%	-33.4%	9.9%	-8.9%	-2.3%
CC(C)(C)P(=O)(c1ccncc1)N1CCCC1 (centres undefined)	0.8%	6.3%	4.7%	7.0%	1.2%
O=C(Cc1c(-c2ccccc2)nc2ccc(Br)cn12)N1CCCC1	?	.	.	.	-27.2%
Cc1cc(NCCN)nc2ccccc12	-23.6%	-19.9%	-1.1%	1.0%	-8.9%
